Activity calls are given as the source filed them.

Assay [1] has as its target NADPH oxidase 4 (Homo sapiens) (UniProt Q9NPH5). Nature of the assay: compounds shifting NOX4 Amplex Red fluorescence – cell-based, HEK293-NOX4, tetracycline-induced, NOX inhibitor project, primary screen (AID 1160). To be noted: HEK293-NOX4, Amplex Red H2O2 fluorescence, 45 min; higher = more signal, called active from +8 up or from −8 down.
For assay [2], the target named is NADPH oxidase 5 (Homo sapiens) (UniProt Q96PH1). Nature of the assay: compounds shifting NOX5 Amplex Red fluorescence – cell-based, HEK293-NOX5, NOX inhibitor project, primary screen (AID 1161). To be noted: HEK293-NOX5, ionomycin, 45 min, higher = more signal.
Assay [3] can be described thus: compound effects on lung adenocarcinoma cell viability – A549, calcein-AM fluorescence, 48 h, basal, profiling panel (AID 1162). Also: test concentration not given here. To be noted: higher = more signal.
A short description of assay [4]: compound effects on differentiated 3T3-L1 adipocyte viability – cell-based, 3T3-L1 adipocytes, calcein-AM fluorescence, 48 h, basal, profiling panel (AID 1163). Also: test concentration not given here. Conditions: 3T3-L1 adipocytes viability, higher = more signal.
A short description of assay [5]: compound effects on hepatocellular carcinoma cell viability – HepG2, calcein-AM fluorescence, 48 h, basal, profiling panel (AID 1164). Also: test concentration not given here. Conditions: higher = more signal.
A short description of assay [6]: compound effects on multiple myeloma cell viability – MM1S, calcein-AM fluorescence, 48 h, basal, profiling panel (AID 1165).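 Also: viability of MM1S multiple myeloma cells under basal unstimulated conditions; test concentration not given here.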 To be noted: higher = more signal.
Assay [7] in a line: calcein-AM signal in unstimulated myeloma cells – cell-based, calcein-AM fluorescence, 48 h, PK04 Diversity Set, profiling panel (AID 1166).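 Also: cells grown under basal conditions without added stimulus; test concentration not given here.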 To be noted: RPMI8226 myeloma viability, higher = more signal.
Assay [8] can be described thus: JC-1 mitochondrial signal, unstimulated HepG2 cells – cell-based, JC-1 fluorescence, 24 h, 100 nL compound, profiling panel (AID 1167). Also: test concentration not given here. Conditions: HepG2 mitochondrial potential, higher = more signal.
Assay [9] can be described thus: JC-1 mitochondrial signal, unstimulated adipocytes – cell-based, JC-1 fluorescence, 3T3-L1 adipocytes, 24 h, 100 nL compound, profiling panel (AID 1168). Also: test concentration not given here. To be noted: JC-1 mitochondrial fluorescence, higher = more signal, called active from +8 up or from −8 down.
Assay [10] in a line: JC-1 mitochondrial signal, unstimulated myeloma cells – cell-based, JC-1 fluorescence, RPMI8226, 24 h, 100 nL compound, profiling panel (AID 1169). Also: test concentration not given here. Conditions: JC-1 mitochondrial potential fluorescence, higher = more signal.
The nature of assay [11]: JC-1 mitochondrial signal, unstimulated MM1S myeloma – cell-based, JC-1 fluorescence, 24 h, 100 nL compound, profiling panel (AID 1170). Also: test concentration not given here. To be noted: MM1S mitochondrial potential, higher = more signal.
Assay [12] is described as follows: resazurin metabolic signal in A549 cells – cell-based, resazurin fluorescence, 24 h, PK04 Diversity Set, profiling panel (AID 1171). Also: test concentration not given here. Conditions: A549 viability, higher = more signal, called active from +8 up or from −8 down.
Assay [13] can be described thus: resazurin metabolic signal in HepG2 cells – cell-based, resazurin fluorescence, 24 h, PK04 Diversity Set, profiling panel (AID 1172). Also: test concentration not given here. Conditions: HepG2 viability, higher = more signal.
A short description of assay [14]: budding yeast growth changes without added modifier – OD600, strain BY4716, 24 h, basal condition, primary screen (AID 1173). To be noted: S. cerevisiae BY4716 growth, OD600, 24 h; higher = more signal, called active from +8 up or from −8 down.
A short description of assay [15]: viability profiling in MM1S myeloma cells – cell-based, resazurin fluorescence, basal, 24 h, PK04 Diversity Set, profiling panel (AID 1174). Also: test concentration not given here. Conditions: higher = more signal, called active from +8 up or from −8 down. For orientation: Resazurin is reduced to fluorescent resorufin, in cell work by metabolically active cells.
The target of assay [16] is Dihydroorotate dehydrogenase (quinone), mitochondrial (Plasmodium falciparum (isolate 3D7)) (UniProt Q08210). Description: inhibition of P. falciparum DHODH – biochemical, C-terminal His tag, absorbance 600 nm, primary screen (AID 1175).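 Also: recombinant parasite enzyme with a five histidine tag at its C terminus; test concentration not given here.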 Conditions: PfDHODH enzyme, DCIP absorbance 600 nm; higher = more signal, called active from +8 up or from −8 down.
Assay [17] is described as follows: growth modulation of vineyard yeast isolate – strain RM11-1a, OD600, basal, 24 h, primary screen (AID 1177).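 Also: cultures grown under basal conditions with no added stressor; test concentration not given here.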 Conditions: S. cerevisiae RM11-1a growth, OD600, 24 h; higher = more signal, called active from +8 up or from −8 down.
Assay [18] in a line: growth of efflux-deficient E. coli DRC39 – strain DRC39, OD650, 24 h, E. coli filamentation inducers, primary screen (AID 1178).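 Also: growth measured as culture turbidity by optical density at 650 nm; test concentration not given here.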 Conditions: E. coli DRC39 acrAB, higher = more signal, called active from +8 up or from −8 down.
The nature of assay [19]: growth of efflux-deficient E. coli DRC39 – strain DRC39, OD650, 48 h, E. coli filamentation inducers, primary screen (AID 1179).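 Also: screen aims at cell division blockers that make cells filament.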 To be noted: E. coli DRC39 delta-acrAB growth, higher = more signal, called active from +8 up or from −8 down.
Assay [20] is described as follows: viability profiling in RPMI8226 myeloma cells – cell-based, resazurin fluorescence, basal, 24 h, PK04 Diversity Set, profiling panel (AID 1180).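 Also: RPMI8826 multiple myeloma cell line at 5000 cells per well; test concentration not given here.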 To be noted: higher = more signal.

Chain of NADPH oxidase 5 (Homo sapiens) (Q96PH1 whole entry, looked up): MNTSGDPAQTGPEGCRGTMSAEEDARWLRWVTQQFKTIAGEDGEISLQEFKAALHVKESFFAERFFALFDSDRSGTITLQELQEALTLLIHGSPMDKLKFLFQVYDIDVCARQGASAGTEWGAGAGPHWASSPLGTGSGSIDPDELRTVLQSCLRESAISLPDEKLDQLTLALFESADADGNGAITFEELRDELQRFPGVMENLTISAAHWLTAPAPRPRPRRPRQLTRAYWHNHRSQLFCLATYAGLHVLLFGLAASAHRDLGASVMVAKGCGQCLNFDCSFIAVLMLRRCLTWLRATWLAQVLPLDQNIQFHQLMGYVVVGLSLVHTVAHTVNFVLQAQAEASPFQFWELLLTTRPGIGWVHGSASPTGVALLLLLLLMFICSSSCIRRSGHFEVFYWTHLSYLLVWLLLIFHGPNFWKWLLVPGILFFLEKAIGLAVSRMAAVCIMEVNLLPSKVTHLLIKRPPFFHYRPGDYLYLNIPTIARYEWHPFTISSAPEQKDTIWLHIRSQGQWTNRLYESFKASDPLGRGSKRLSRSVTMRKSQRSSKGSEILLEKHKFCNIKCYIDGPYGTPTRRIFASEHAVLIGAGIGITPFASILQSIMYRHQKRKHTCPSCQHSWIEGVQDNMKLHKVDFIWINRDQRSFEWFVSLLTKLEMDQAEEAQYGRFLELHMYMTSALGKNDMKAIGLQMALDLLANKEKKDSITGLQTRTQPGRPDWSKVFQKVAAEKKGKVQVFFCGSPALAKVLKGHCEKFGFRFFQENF
Chain of Dihydroorotate dehydrogenase (quinone), mitochondrial (Plasmodium falciparum (isolate 3D7)) (Q08210 whole entry, looked up): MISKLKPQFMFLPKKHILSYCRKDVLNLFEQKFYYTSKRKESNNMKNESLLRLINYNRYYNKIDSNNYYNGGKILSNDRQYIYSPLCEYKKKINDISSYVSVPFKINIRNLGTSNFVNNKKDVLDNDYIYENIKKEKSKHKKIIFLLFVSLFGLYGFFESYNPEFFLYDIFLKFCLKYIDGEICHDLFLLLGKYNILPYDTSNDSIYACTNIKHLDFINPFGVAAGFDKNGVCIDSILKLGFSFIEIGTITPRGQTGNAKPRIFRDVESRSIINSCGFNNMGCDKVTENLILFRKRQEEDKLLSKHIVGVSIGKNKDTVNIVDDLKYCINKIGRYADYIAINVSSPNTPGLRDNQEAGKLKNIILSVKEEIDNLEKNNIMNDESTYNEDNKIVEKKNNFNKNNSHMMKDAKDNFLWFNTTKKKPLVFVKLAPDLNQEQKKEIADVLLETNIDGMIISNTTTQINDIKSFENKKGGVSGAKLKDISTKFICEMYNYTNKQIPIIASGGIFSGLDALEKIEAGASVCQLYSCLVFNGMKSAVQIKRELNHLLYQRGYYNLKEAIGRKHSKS
Chain of NADPH oxidase 4 (Homo sapiens) (Q9NPH5 whole entry, looked up): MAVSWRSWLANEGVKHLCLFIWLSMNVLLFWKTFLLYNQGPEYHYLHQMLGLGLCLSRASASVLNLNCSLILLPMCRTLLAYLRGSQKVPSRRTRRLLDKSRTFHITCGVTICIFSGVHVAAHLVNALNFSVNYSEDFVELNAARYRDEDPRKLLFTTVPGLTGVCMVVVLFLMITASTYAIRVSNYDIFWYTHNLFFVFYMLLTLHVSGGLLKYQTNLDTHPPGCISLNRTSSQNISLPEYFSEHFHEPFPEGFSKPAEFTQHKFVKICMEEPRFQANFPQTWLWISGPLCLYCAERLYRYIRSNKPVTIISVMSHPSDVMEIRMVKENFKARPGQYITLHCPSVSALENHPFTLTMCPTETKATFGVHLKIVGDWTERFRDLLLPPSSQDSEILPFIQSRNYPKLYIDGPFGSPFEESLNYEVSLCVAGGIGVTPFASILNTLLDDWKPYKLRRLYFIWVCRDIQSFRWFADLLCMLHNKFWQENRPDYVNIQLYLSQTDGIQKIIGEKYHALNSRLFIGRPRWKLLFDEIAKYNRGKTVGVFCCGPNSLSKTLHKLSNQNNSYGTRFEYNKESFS

Consider `COCCCNC(=O)[C@@]1(CCS(=O)(=O)c2ccccc2)N=C(c2ccc(OCCCO)cc2)O[C@H]1c1ccccc1CN=[N+]=[N-]`, for which the z-score in assay [1] was -0.383 (inactive); in [2], -0.497; in assay [3] it was 1; in assay [4], 2.66; in assay [5], -0.0301; in assay [6], 0.872. Further, the z-score was -0.532 in [7]; 1.02 in assay [8]; 0.164 (inactive) in [9]; -0.866 in [10]; 0.175 in assay [11]; 0.0658 (inactive) in assay [12]. For the same compound, the z-score is -0.404 in assay [13]; -0.938 (inactive) in assay [14]; 1.21 (inactive) in assay [15]; -1.49 (inactive) in [17]; 1.4 (inactive) in assay [18]; 0.502 (inactive) in assay [19]. This compound also came in with a z-score in assay [20] of 0.846. Also, the composite z-score in assay [16] was -1.02 (inactive).

As for `C#CCOc1ccc(C[C@H]2C(=O)O[C@H](Cc3ccccc3)[C@H](/C=C/C3CC3)N2CC#C)cc1`, the z-score in assay [1] is 0.764 (inactive); in [2] it was -1.52; in assay [3], -0.743; in [4], 0.892; in assay [5], -0.99; in assay [6] it was -1.63. Besides, the z-score was -1.89 in assay [7]; 2.08 in assay [8]; 0.476 (inactive) in assay [9]; -0.599 in assay [10]; 0.0151 in [11]; 1.51 (inactive) in assay [12]. Moreover, the z-score in assay [13] was 1.71; in assay [14], -0.783 (inactive); in assay [15], 0.35 (inactive); in assay [17], 1.29 (inactive); in [18] it was 2.66 (inactive); in [19], 1.81 (inactive). Moreover, in assay [20], the z-score was determined as 0.915. In assay [16], the composite z-score was 0.656 (inactive).

In the case of `C=C1C=C(Br)C2(OCCCO2)[C@H]2OC12` (stereo not given in full), the z-score in assay [1] is 0.0158 (inactive); in assay [2], 0.705; in assay [3], -1.53; in assay [4], -0.191; in assay [5], 0.817; in [6], 0.174. The z-score is -0.0566 in assay [7]; 0.533 in assay [8]; -0.696 (inactive) in assay [9]; 0.305 in assay [10]; -0.443 in [11]; -0.54 (inactive) in [12]. Moreover, the z-score in assay [13] is -0.92; in [14], -0.353 (inactive); in assay [15], -2.94 (inactive); in assay [17], 0.307 (inactive); in [18], 0.846 (inactive); in assay [19], 0.781 (inactive). In assay [20], this compound came in with a z-score of -0.846. In addition, in [16], the composite z-score was -0.99 (inactive).

Consider `C=C(/C(=C/C[C@H](OC(=O)c1ccncc1)c1cccc(OCCO)c1)c1cc(C(=O)OC)ccc1OC)C(C)C`, for which the z-score in assay [1] is 0.0371 (inactive); in [2], -1.71; in assay [3] it was 0.396; in assay [4], 1.7; in assay [5], -0.712; in assay [6], -0.026. Also, the z-score in assay [7] is 0.566; in assay [8], 2.15; in assay [9] it was 0.746 (inactive); in [10] it was 0.0166; in assay [11], 0.343; in assay [12], 2.01 (inactive). In addition, the z-score is 0.731 in assay [13]; -0.177 (inactive) in assay [14]; 1.8 (inactive) in assay [15]; -1.06 (inactive) in [17]; 1.17 (inactive) in assay [18]; 0.196 (inactive) in assay [19]. Also, the z-score in assay [20] worked out at 0.987. Also, the composite z-score in [16] was -0.494 (inactive).

As for `CC(C)N1CC=CC23O[C@@H]4/C=C\CCCOC(=O)C4[C@H]2C(=O)N(CCCO)[C@@H]3C1=O` (stereo not given in full), the z-score in assay [1] is -1.85 (inactive); in assay [2] it was 2.19; in [3] it was 1.02; in assay [4] it was 0.834; in assay [5], 0.152; in [6], 0.827. For the same compound, the z-score in assay [7] was 0.311; in assay [8], 0.795; in assay [9], 0.32 (inactive); in [10], 0.747; in [11], 0.789; in assay [12], 0.817 (inactive). The z-score in assay [13] is 0.129; in assay [14] it was 0.11 (inactive); in assay [15], 0.791 (inactive); in assay [17] it was 1.05 (inactive); in [18], 1.36 (inactive); in [19], 1.25 (inactive). Further, the z-score in assay [20] amounted to 1.78. Besides, the composite z-score in assay [16] is -0.506 (inactive).

Values taken from PubChem BioAssay.
